This note sets out measurements from PubChem BioAssay (NCATS).

Test [1] can be described thus: Cell Viability - SK-N-SH (AID 435; calls by dose curve;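 note: potency is the fitted concentration of half-maximal effect; compound exposure lasted 40 h at 37 °C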). The note with it: SK-N-SH neuroblastoma cell viability qHTS. The procedure, abridged: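 Human neuroblastoma line, 40 h exposure at 37 °C, ATP quantified via luciferase luminescence; DMSO and 100 uM tamoxifen define 0 and 100% inhibition for AC50 fitting.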
(In general: Quantitative high-throughput screening tests each substance at several concentrations.)

Test [2] is described as follows: Cell Viability - H-4-II-E (AID 543). Note: nearly all actives have a fitted effect of over 35% in size. Note: potency is the fitted concentration of half-maximal effect. As to conditions: H-4-II-E rat hepatoma viability; series mostly up to 92.2 µM. The method in brief:
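Rat hepatoma H-4-II-E cells, 1500 per well, treated 40 h at 37 °C in complete medium. Cellular ATP read by CellTiter-Glo luminescence; AC50 from Hill fits of concentration-response.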

Test [3] in a line: Cell Viability - Renal Proximal Tubule (AID 545). Note: nearly all actives have a fitted effect of over 40% in size. The note with it: renal proximal tubule cells viability; series mostly up to 91.7 µM. The procedure, abridged:
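In this qHTS format, normal rat kidney-derived proximal tubule cells in complete culture medium receive compound titrations, then sit 40 hours at 37 °C before luciferase-based ATP quantitation; potency is reported as AC50 from concentration-response curves.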

A short description of test [4]: Cell Viability - Mesenchymal (AID 546).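 Note: cells exposed to compound for 40 hours before reading.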 The note with it: mesenchymal cells viability, qHTS; series mostly up to 91.7 µM. The method in brief: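 Human kidney mesenchymal cells from normal renal glomeruli, 1000 cells/well, rested 5 hr at 37 °C, then treated 40 hr at 37 °C in complete medium. Cellular ATP read by CellTiter-Glo luminescence; AC50 from Hill-equation fits.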

Test [5] can be described thus: Cellular Toxicity (caspase-3) Jurkat (AID 655).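 Note: cells exposed to compound for 16 h at 37 °C before reading.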 As to conditions: Jurkat caspase-3 activation, luminescence; caspase-3 activation: at 92.2 µM (top of the series), DMSO = 0%, tamoxifen = 100%. The method in brief:
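qHTS in human Jurkat T-cell leukemia line: 16 hr compound treatment at 37 °C, caspase-3/7 activity measured by Caspase-Glo luminescence. AC50 derived from Hill equation.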

The nature of test [6]: Cell Viability - LYMP2-001 (AID 921). Note: nearly all actives have a fitted effect of over 70% in size. Note: potency is the fitted concentration of half-maximal effect. As to conditions: LYMP2-001 lymphoblastoid cell viability; series mostly up to 92.2 µM. The procedure, abridged: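 A lymphoblastoid cell line of human origin was treated with library compounds across a concentration series for 24 hours, and viable cell number was estimated from ATP-driven luciferase light output. Hill modeling gave AC50.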

The nature of test [7]: Cell Viability - LYMP1-003 - Assay at 40 hr (AID 964). Note: % is set by controls: 0 for no effect and ±100 for the full control effect; nearly all actives have a fitted effect of over 60% in size. The note with it: LYMP1-003 lymphoblastoid viability; series mostly up to 92.2 µM. The method in brief:
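LYMP1-003 human lymphoblastoid cells, 2500/well, preincubated 5 h at 37 C, then treated with compound for 40 h at 37 C. Intracellular ATP read by CellTiter-Glo luminescence after 30 min at room temperature; AC50 from Hill-equation fits.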

Test [8] can be described thus: Cell Viability - LYMP2-004 (AID 966). Note: nearly all actives have a fitted effect of over 65% in size. Note: potency is the fitted concentration of half-maximal effect. As to conditions: LYMP2-004 lymphoblastoid cell viability, qHTS; series mostly up to 92.2 µM. The method in brief: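 Lymphoblastoid LYMP2-004 cells, 2500 per well, were preincubated for 5 hr and then treated with compound for 24 h at 37 C in complete medium. Viability was read as cellular ATP by CellTiter-Glo luminescence, and AC50 values were taken from Hill fits to concentration-response data.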

Test [9] in a line: Cell Viability - LYMP2-011 (AID 969). Note: nearly all actives have a fitted effect of over 60% in size. Note: potency is the fitted concentration of half-maximal effect. The note with it: LYMP2-011 lymphoblastoid cells viability; series mostly up to 92.2 µM. The method in brief: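 2500 cells/well in complete medium, compound-treated 24 h at 37 C. Viability read as intracellular ATP by CellTiter-Glo luminescence after 30 min at room temperature. AC50 from Hill fits of qHTS concentration-response data.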
The nature of test [10]: Cell Viability - LYMP2-012 (AID 982).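 Note: cellular ATP by luciferase luminescence where a drop means cytotoxicity; cells exposed to compound for one day before reading; nearly all actives have a fitted effect of over 55% in size.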 Note: potency is the fitted concentration of half-maximal effect. As to conditions: LYMP2-012 lymphoblastoid cell viability qHTS; series mostly up to 92.2 µM.
The nature of test [11]: Cell Viability - LYMP2-020 (AID 986). Note: nearly all actives have a fitted effect of over 55% in size. Note: potency is the fitted concentration of half-maximal effect. The note with it: series mostly up to 92.2 µM. The procedure, abridged:
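Human lymphoblastoid LYMP2-020 cells (2500/well) preincubated 5 h at 37 C, then treated 24 h at 37 C. Viability measured as intracellular ATP by CellTiter-Glo luminescence after 30 min at room temperature; AC50 from Hill fits.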

Test [12] deals with Glucocorticoid receptor (Homo sapiens) (UniProt P04150). The test can be described thus: qHTS assay for small molecule agonists of glucocorticoid receptor signaling (AID 588532; active = well fitted curve in the direction sought with a large enough effect in the signal ratio, with a control signal flat; the % refers to the signal ratio;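 note: 100% = dexamethasone at 0.1 µM and 0% = DMSO only wells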). As to conditions: HeLa MMTV-bla, beta-lactamase ratio, agonist, 18 h; active compounds read high; percent of dexamethasone control, DMSO zero. The method in brief:
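Cells were plated and rested 3-5 h at 37 C, compounds were added in titration and incubated 18 h, then CCF4 substrate was loaded for 2 h at RT before reading blue/green fluorescence. EC50 came from Hill-equation fitting.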

Test [13] addresses Peroxisome proliferator-activated receptor gamma (Homo sapiens) (UniProt P37231). The test can be described thus: qHTS assay for small molecule agonists of peroxisome proliferator-activated receptor gamma signaling (AID 588536; active = well fitted curve in the direction sought with a large enough effect in the signal ratio, with a control signal flat, not every such curve was filed as active; the % refers to the signal ratio;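 note: 0% = DMSO basal wells and 100% = rosiglitazone at 2 µM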). The note with it: HEK293 PPARg-UAS-bla, beta-lactamase ratio, 16 h, percent of rosiglitazone response, DMSO as zero; series mostly up to 76.7 µM. The method in brief: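 PPAR-gamma-UAS-bla HEK293 cells in medium with 1% charcoal/dextran-treated FBS were exposed to compounds for 16 h at 37 C. Beta-lactamase activity was read with CCF4 substrate (405 nm excitation, 460/530 nm emission).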

Test [14] can be described thus: qHTS assay for small molecule activators of the nuclear factor-kappa B (NF-kB) signaling pathway (AID 651749; active = well fitted activation curve with a large enough effect in the signal ratio; the % refers to the signal ratio; note: % of control where 0% means no effect). As to conditions: NF-kB-bla ME-180 cells, beta-lactamase FRET ratio, 16 h; active compounds read high. The procedure, abridged: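 NF-kB-bla ME-180 cells carrying a beta-lactamase reporter under an NF-kB response element, 2,000 cells/well, exposed to compound for 16 hr at 37C; FRET-based beta-lactamase fluorescence read-out of pathway activation.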

A short description of test [15]: qHTS assay for small molecule disruptors of the mitochondrial membrane potential - 5 hr assay (AID 651755; calls by dose curve; note: nearly all actives have a fitted effect of over 40% in size; note: potency is the fitted concentration of half-maximal effect). The note with it: JC-1-type ratio dye; series mostly up to 92.2 µM. The procedure, abridged:
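HepG2 cells (2,000/well), attached overnight, exposed to compound 5 hr at 37C, then Mito-MPS dye 30 min. Fluorescence read for monomers (490/535 nm) and aggregates (540/590 nm).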

Test [16] deals with Nuclear receptor subfamily 1 group I member 2 (Rattus norvegicus) (UniProt Q9R1A7). The test can be described thus: qHTS assay for small molecule activators of the rat pregnane X receptor (rPXR) signaling pathway (AID 651751; call rule not given here; note: 0% is about no effect). As to conditions: rPXR reporter cells, luciferase (One-Glo), 24 h.
The nature of test [17]: Cell Viability - LYMP2-009 (AID 968). Note: nearly all actives have a fitted effect of over 55% in size. Note: potency is the fitted concentration of half-maximal effect. The note with it: LYMP2-009 lymphoblastoid cell viability; series mostly up to 92.2 µM.
Test [18] can be described thus: Cell Viability - LYMP2-021 (AID 974).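 Note: compound exposure lasts 24 hours at 37 °C; nearly all actives have a fitted effect of over 55% in size.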 Note: potency is the fitted concentration of half-maximal effect. The note with it: LYMP2-021 lymphoblastoid cells viability; series mostly up to 92.2 µM. The method in brief: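 Human lymphoblastoid LYMP2-021 cells, 2500/well in complete medium, treated 24 hours at 37 C. Intracellular ATP by CellTiter-Glo luminescence (30 min, RT); AC50 from Hill fits of concentration-response.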
The nature of test [19]: Cell Viability - LYMP2-008 (AID 980). Note: nearly all actives have a fitted effect of over 60% in size. Note: potency is the fitted concentration of half-maximal effect. The note with it: LYMP2-008 lymphoblastoid cell viability, qHTS; series mostly up to 92.2 µM. The method in brief: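 LYMP2-008 lymphoblastoid cells (2500/well) plated 5 h, then treated 24 h at 37 C in complete medium. Viability read as intracellular ATP by CellTiter-Glo luminescence after 30 min at room temperature; AC50 from Hill fits.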

In test [20] the target is Vitamin D3 receptor (Homo sapiens) (UniProt P11473). The test can be described thus: qHTS assay for small molecule antagonists of vitamin D receptor signaling (AID 588541; calls by dose curve;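 note: receptor activated by calcitriol during compound treatment; % is set by controls: 0 for no effect and ±100 for the full control effect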). The note with it: HEK293T VDR-UAS-bla, beta-lactamase ratio, antagonist mode; series mostly up to 76.7 µM. The procedure, abridged: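 VDR-UAS-bla HEK293T cells in 2% charcoal-stripped FBS were stimulated with 1-alpha,25-dihydroxyvitamin D3 (3 nM final) plus compound for 16 h at 37 C. The beta-lactamase CCF4 readout was normalized to 50 nM agonist and DMSO, and Hill fits gave IC50.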

Several values for one entry are separate records, joined by “and”; a condition that tells them apart may be missing. Equal values may be shown once. Unmarked numbers belong to inactive results. Records with an inconclusive call do not appear. Activity calls are given as the source filed them. Unless noted, calls come from the whole dose curve; as a rule, active = well fitted curve in the direction sought with a large enough effect; inconclusive = small, poorly fitted or top-dose-only effect, or another doubt; inactive = no such curve, though single readings can be large; an effect the other way counts as inactive or inconclusive. Bounds are passed on as bounds.

Glucocorticoid receptor (Homo sapiens), sequence (P04150 whole entry, looked up): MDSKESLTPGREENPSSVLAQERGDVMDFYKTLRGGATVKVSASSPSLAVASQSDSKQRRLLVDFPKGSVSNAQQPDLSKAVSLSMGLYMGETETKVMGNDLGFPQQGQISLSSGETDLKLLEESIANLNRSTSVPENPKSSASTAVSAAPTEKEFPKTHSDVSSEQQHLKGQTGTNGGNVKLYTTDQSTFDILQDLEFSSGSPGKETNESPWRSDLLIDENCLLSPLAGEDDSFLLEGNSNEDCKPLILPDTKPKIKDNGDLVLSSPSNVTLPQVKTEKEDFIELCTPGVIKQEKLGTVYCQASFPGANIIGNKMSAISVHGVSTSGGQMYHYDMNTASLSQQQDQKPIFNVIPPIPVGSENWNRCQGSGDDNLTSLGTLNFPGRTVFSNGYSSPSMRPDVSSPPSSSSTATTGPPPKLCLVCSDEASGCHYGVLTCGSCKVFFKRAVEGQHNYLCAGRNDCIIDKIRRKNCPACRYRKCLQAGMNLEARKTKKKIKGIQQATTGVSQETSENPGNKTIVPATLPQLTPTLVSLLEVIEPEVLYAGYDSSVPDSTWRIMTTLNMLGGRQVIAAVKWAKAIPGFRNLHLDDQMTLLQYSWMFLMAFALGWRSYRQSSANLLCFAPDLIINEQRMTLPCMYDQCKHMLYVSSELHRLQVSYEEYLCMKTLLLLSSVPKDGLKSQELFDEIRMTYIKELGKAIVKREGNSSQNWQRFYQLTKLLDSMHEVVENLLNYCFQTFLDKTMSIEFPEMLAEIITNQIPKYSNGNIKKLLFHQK
Nuclear receptor subfamily 1 group I member 2 (Rattus norvegicus), sequence (Q9R1A7 whole entry, looked up): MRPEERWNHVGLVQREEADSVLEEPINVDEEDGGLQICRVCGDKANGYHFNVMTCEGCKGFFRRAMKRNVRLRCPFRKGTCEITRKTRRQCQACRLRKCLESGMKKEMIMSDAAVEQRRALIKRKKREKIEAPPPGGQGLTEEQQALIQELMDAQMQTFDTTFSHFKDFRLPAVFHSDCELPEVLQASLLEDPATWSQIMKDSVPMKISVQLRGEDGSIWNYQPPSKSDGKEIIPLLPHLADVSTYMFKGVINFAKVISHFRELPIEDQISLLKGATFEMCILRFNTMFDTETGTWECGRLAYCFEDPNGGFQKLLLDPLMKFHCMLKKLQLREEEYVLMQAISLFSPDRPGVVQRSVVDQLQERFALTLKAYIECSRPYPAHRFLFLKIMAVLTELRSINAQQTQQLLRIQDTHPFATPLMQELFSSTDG
Peroxisome proliferator-activated receptor gamma (Homo sapiens), sequence (P37231 whole entry, looked up): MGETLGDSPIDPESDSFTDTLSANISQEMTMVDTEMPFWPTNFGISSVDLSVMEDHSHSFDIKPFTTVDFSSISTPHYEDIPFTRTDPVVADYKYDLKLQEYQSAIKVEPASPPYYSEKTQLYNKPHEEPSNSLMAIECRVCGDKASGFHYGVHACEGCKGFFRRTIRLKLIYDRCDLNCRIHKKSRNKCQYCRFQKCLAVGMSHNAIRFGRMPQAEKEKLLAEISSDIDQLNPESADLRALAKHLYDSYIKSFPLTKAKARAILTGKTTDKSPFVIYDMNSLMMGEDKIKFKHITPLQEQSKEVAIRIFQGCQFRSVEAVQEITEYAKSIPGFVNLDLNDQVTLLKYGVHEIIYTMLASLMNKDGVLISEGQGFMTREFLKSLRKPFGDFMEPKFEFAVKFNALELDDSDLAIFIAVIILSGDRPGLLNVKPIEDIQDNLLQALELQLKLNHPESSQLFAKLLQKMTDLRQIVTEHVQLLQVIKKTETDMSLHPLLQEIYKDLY
Vitamin D3 receptor (Homo sapiens), sequence (P11473 whole entry, looked up): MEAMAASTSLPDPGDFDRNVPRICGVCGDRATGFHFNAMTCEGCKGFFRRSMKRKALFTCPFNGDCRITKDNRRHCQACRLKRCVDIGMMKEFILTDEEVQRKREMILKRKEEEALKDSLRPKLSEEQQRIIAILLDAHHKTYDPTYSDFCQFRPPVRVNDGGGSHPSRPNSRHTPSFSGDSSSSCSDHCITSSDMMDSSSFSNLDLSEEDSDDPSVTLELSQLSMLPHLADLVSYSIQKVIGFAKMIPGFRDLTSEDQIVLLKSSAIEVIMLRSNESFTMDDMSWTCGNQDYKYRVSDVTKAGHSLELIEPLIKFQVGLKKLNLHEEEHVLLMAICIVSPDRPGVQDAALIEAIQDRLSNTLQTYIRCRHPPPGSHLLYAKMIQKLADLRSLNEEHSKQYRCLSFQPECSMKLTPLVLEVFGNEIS

Regarding `ClCC(Br)CBr` (centres undefined), the Potency in test [1] is over 92 µM. The Potency entry in [2], in [4], in test [6], in test [7], in test [8] and in test [9] was “inactive” in each case. Besides, the Potency entry in test [10], in [11] and in test [15] was “inactive” in each case. Moreover, the outcome in test [3] and in test [13] was inactive. Further, the caspase-3 activation in test [5] is 0.662%. For the same compound, the activation was -3.35% in test [12] and -0.578% in [14]. The max response in test [16] is 0.571%.
`c1ccc(Nc2ccc(Nc3ccccc3)cc2)cc1`: the Potency is over 92 µM in test [1], 7.94 µM (active) in test [2] and 59.6 µM (active) in test [15]. Also, the Potency result in test [4], in test [7], in test [8], in test [17], in [9] and in test [18] was “inactive” throughout. Moreover, the Potency result in test [19], in [10] and in test [11] was “inactive” each time. Further, in [5], the caspase-3 activation was 8.77%. Also, the result in test [20] was inactive.
Consider `Nc1c(Br)cc([N+](=O)[O-])cc1[N+](=O)[O-]`, for which the Potency is over 92 µM in [1] and 26.6 µM (active) in test [15]. Moreover, the Potency entry in [6], in test [7], in test [8], in test [17], in test [9] and in [10] was “inactive” each time. For the same compound, the activation in [14] is -0.945%. The max response in test [16] is 14.9%.
Regarding `Oc1cc(Cl)c(Cl)c(Cl)c1`, the Potency in [2] was 63.1 µM (active); in test [15] it was 37.6 µM (active). The Potency entry in test [4], in test [6] and in test [7] was “inactive” throughout. The caspase-3 activation in test [5] is 14.2%. In addition, the activation is 5.15% in test [12] and -0.357% in test [14]. In addition, the outcome in test [20] was inactive. In addition, the max response in [16] is -2.97%.
As for `C=CC(=O)OCCO`, the activation in test [12] is 19.7%; in test [14], 0.11%. Also, the result in test [20] was inactive. Besides, in test [15], the Potency result is “inactive”. Further, in test [16], the max response is 0.767%.
As to `CN(C)c1ccc(N=Nc2ccccc2)cc1`, in test [1], the Potency is over 92 µM. Moreover, the Potency result in test [4], in test [6], in test [7], in test [8], in test [9] and in test [18] was “inactive” each time. For the same compound, the Potency entry in test [10] was “inactive”. For the same compound, the caspase-3 activation in [5] was -9.1%. Moreover, the activation in [12] is 0.929%. The result in test [13] was inactive.
Consider `BrCC(Br)(Br)Br`, for which the Potency was over 92 µM in test [1]; 31.6 µM (active) in test [17]; 39.8 µM (active) in [9]; 20 µM (active) in [18]; 39.8 µM (active) in test [19]; 12.6 µM (active) in [10]. In addition, the compound was classed as inactive in [3], in [13] and in test [20]. The Potency entry in test [4], in [7], in [8] and in test [15] was “inactive” throughout. The activation in [14] is 0.84%. Moreover, the max response in test [16] is -4.89%.
For the compound `Clc1ccc(C(c2ccccc2Cl)C(Cl)(Cl)Cl)cc1` (centres undefined), the compound was called inactive in test [3], in [13] and in test [20]. Also, the Potency entry in [4], in test [7], in test [8], in test [17], in [9] and in [18] was “inactive” each time. The Potency entry in [11] is “inactive”. In [5], the caspase-3 activation was 5.05%. The activation in test [12] was 1.13%; in test [14], 3.52% and 5.2%.
As for `O=[N+]([O-])c1cccc(CCl)c1`, the Potency is over 92 µM in test [1], 50.1 µM (active) in test [2] and 79.4 µM (active) in [17]. Moreover, the call in test [3] was inactive. Besides, the Potency result in test [7], in test [8], in test [19], in [10] and in test [15] was “inactive” throughout. Besides, the activation in test [12] was 5.78%; in [14], 1.19%. In test [16], the max response was -4.81%.
Take `N#C/C=C/C#N`: the Potency was 24.4 µM (active) in [1]; 50.1 µM (active) in test [2]; 31.6 µM (active) in test [6]; 15.8 µM (active) in test [8]; 39.8 µM (active) in test [9]; 39.8 µM (active) in test [18]. In addition, the values for the Potency in [19], in test [10] and in test [11] were 39.8 µM (active), 20 µM (active) and 31.6 µM (active), respectively. For the same compound, in test [3], the call was inactive. Also, the caspase-3 activation in test [5] was -8.24%. The Potency entry in test [7] and in [15] was “inactive” each time. In test [16], the max response was -4.77%.
Take `[C-]1=CC=CC1.[C-]1=CC=CC1.[Cl-].[Cl-].[Ti+4]`: the Potency result in [2] and in [4] was “inactive” each time. For the same compound, the compound was classed as inactive in test [3].
With `Oc1cc(Cl)c(Cl)c(Cl)c1Cl`, the Potency result in test [6], in test [7], in test [8] and in test [19] was “inactive” in each case. In addition, the activation in test [12] was 5.92%. Further, the max response in test [16] is -6.73%.
